# Active and inactive are the calls of the source. Unless noted, the rule behind the calls is not given here.
# What was measured:
# [1] = liver-stage malaria parasite load reduction – cell-based, known kinase inhibitor set, luminescence, hepatoma host viability (AID 624392); conditions: Plasmodium liver stage in hepatoma cells, luciferase luminescence, concentration not given here; liver cell % of control: measured here: host liver cell viability; parasite % of control: stronger effect = lower value;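 note: infected cells incubated roughly two days before readout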
# [2] = altered dexamethasone sensitivity, NF-kB reporter, cell-based, luciferase, IL-1B stimulus (AID 624486); conditions: IL-1B + dexamethasone, luminescence; percent of negative control (+Dex): actives lie on both sides, concentration not given here; z-score: measured here: IL-1B alone, no Dex;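 for percent of negative control (+Dex): 100% = mean signal of vehicle control wells on the plate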
# [3] = C. elegans survival during P. aeruginosa infection – whole organism (AID 651566);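 note: tested at 14 µM; sign flipped so higher z means a lower ratio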; conditions: C. elegans killed by P. aeruginosa, survival ratio
# [4] = pro-inflammatory signaling induction in mouse macrophages – cell-based, murine, luminescence (AID 652131); conditions: murine macrophage pro-inflammatory reporter, stronger effect = higher value
# [5] = biological target: Cellular tumor antigen p53 (Homo sapiens) (UniProt P04637); assay: GFP-p53 level modulators in HPV16+ cells – imaging, known kinase inhibitor set, EGFP/DsRed ratio (AID 1053116); conditions: GFP-p53 stability, stronger effect = higher value; EGFP object count: measured here: GFP-p53 positive objects count;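 note: cells exposed to compounds for 24 h at 37 °C before reading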
# [6] = inducers of IRF3 signaling, differentiated THP-1 – cell-based, PMA-stimulated THP-1, luminescence (AID 1053176); conditions: PMA-differentiated THP-1, IRF3 reporter luminescence; stronger effect = higher value
# [7] = MELAS cybrid and Rieske KO viability enhancers – cell-based, MELAS cybrids, Rieske KO mouse fibroblasts, CellTiter-Glo, primary screen (AID 1508586;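 active = mean z-score across replicates of 1.96 or higher in either the MELAS or the Rieske mutant cell line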;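 note: z relative to plate mean and SD of compound and empty wells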); conditions: low glucose
# [8] = MELAS cybrid survival, CellTiter-Glo 48 h, stronger effect = higher value
# [9] = Rieske KO mouse fibroblast survival, CellTiter-Glo 72 h
# Chain of Cellular tumor antigen p53 (Homo sapiens) (P04637 whole entry, looked up): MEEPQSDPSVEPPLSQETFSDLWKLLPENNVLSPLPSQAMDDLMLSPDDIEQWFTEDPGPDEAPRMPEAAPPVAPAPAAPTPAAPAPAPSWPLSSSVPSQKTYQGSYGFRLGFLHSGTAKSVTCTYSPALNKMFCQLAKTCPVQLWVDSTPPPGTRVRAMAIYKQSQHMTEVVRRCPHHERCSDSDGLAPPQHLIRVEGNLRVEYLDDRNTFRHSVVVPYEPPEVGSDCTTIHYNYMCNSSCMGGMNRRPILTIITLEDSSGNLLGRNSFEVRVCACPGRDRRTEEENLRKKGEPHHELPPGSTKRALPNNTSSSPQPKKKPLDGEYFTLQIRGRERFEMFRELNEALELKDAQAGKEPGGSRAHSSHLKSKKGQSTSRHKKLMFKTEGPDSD
SMILES,liver cell % of control [1] [%],parasite % of control [1],percent of negative control (+Dex) [2],z-score [2],z-score [3],z-score [4],EGFP object count [5],EGFP/DsRed ratio [5],fraction signal [6],"z-score [7, 8]","z-score [7, 9]"
c1ccc(Cc2nc3ccc(Nc4ncnc5ccccc45)cc3[nH]2)cc1,166,15.2% (inactive),83% (inactive),-0.365,1.34 (inactive),4.91 (inactive),5,0.119 (inactive),-0.007 (inactive),0.254 (inactive),-0.299
CN(C)C(=O)O[C@H]1CN[C@H](C#Cc2cc3ncnc(Nc4ccc(OCc5cccc(F)c5)c(Cl)c4)c3s2)C1,97.6,127% (inactive),92% (inactive),-0.215,0.225 (inactive),-0.738 (inactive),2,0.131 (inactive),0.001 (inactive),-0.153 (inactive),-0.193
O=S(=O)(CCOCc1ccc(-c2ccc3ncnc(Nc4ccc(OCc5cccc(F)c5)c(Cl)c4)c3c2)o1)c1ccccc1,105,111% (inactive),78% (inactive),-1.27,-1.41 (inactive),-0.482 (inactive),2,0.0356 (inactive),-0.003 (inactive),-0.647 (inactive),-0.248
COc1ccc2cc(-c3c(-c4ccncc4)nc(-c4ccc(S(C)(=O)=O)cc4C)n3C)ccc2c1,118,101% (inactive),99% (inactive),0.22,1.57 (inactive),-0.298 (inactive),1.5,0.0486 (inactive),0.0025 (inactive),-0.409 (inactive),-0.281
COc1ccc2cc(-c3c(-c4ccncc4)nc(-c4ccc(S(C)=O)cc4)n3C)ccc2c1 (configuration not stated),117,121% (inactive),93.5% (inactive),0.505,-0.78 (inactive),0.151 (inactive),5,0.161 (inactive),-0.0035 (inactive),-0.944 (inactive),-0.225
N#Cc1ccc2c(-c3ccnc(NC4CC4)n3)c(-c3ccc(F)cc3)nn2c1,122,87.3% (inactive),106% (inactive),0.525,-0.52 (inactive),2.06 (inactive),0.5,0.00284 (inactive),0 (inactive),-0.69 (inactive),-0.125
Nc1ncnc2occ(-c3ccc(NC(=O)Nc4cccc(C(F)(F)F)c4)cc3)c12,49.9,10.9% (inactive),66.5% (active),-3,-0.335 (inactive),-1.22 (inactive),3.5,0.146 (inactive),-0.016 (inactive),-0.197 (inactive),-0.452

# — PubChem BioAssay
